# Compound activity from PubChem BioAssay.
# Hits are enriched below; roughly 1.6% of the tested compounds scored in any of these assays.
# CendR NRP1 mod – modulators of CendR peptide binding to NRP-1, primary screen, biochemical, fluorescence polarization, uHTS; Neuropilin-1 (Homo sapiens), O14786; FAM-RPARPAR peptide binding to NRP-1; inhibition, % at 25 µM; 360,000 tested, 0.85% active; AID 602438, 2012;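 active = inhibition or corrected inhibition above about 18%, plus a signal ratio from 0.5 to 1.5, limit read from the data, passing the limit was not always enough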
# PKA-R2B activ – activators of PKA-R2B holoenzyme, primary screen, biochemical, fluorescence polarization, Cy5-IP20, human | AID 504700, 2011 | 340,000 tested, 0.079% active | activation, % at 11.4 µM | PKA-R2B holoenzyme dissociation; R2B truncated from residue 108, S112A mutant; 0% DMSO only, 100% 113 µM cGMP | cAMP-dependent protein kinase catalytic subunit beta (Homo sapiens) + cAMP-dependent …;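 active = activation above a cutoff set at the mean over all compounds plus 3 SD, cut at about 18% in these data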;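 note: higher means more holoenzyme dissociation and a rise in polarization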
# Target sequence (P31323 whole entry, looked up, other chains not shown, the tested form may be a part): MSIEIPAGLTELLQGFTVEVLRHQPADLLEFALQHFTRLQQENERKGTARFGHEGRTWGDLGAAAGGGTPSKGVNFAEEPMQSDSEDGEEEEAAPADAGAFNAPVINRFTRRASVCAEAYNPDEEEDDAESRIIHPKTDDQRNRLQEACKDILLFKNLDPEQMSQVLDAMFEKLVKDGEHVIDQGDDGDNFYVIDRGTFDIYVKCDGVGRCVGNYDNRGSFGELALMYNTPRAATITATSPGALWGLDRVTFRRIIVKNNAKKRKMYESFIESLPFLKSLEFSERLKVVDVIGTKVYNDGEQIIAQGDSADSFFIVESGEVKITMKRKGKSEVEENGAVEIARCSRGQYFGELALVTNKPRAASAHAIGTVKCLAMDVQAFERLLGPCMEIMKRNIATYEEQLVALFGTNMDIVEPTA
# PKA-R1A act – activators of PKA-R1A holoenzyme, primary screen, biochemical, fluorescence polarization, Cy5-IP20, bovine R1A, mouse PKAc | PKA-R1A dissociation; scaled: DMSO 0%, 113 µM cGMP 100% | 340,000 tested, 0.083% active | activation, % at 11.4 µM | AID 504707, 2011;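 active = percent activation above the mean of all tested compounds plus 3 SD, cut at about 19% in these data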;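 note: higher means more PKAc released from R1A so a rise in polarization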
# VLA-4 inh – inhibition in human VLA-4 binding assay, primary screen, VLA-4 allosteric modulator project, MLPCN library, flow cytometry, VLA-4 expressing cells; AID 2557, 2010; Integrin alpha-4 (Homo sapiens), P13612; 330,000 tested, 0.2% active; ligand binding flow cytometry; inhibition, % (about 7 µM as worked out from the volumes in the protocol); in the data active = inhibition above about 50%
# ATG4B inh – ATG4B protease inhibitors, primary screen, biochemical, fluorescence, uHTS. 340,000 tested, 0.51% active. Cysteine protease ATG4B (Homo sapiens), Q9Y4P1. inhibition, % at 8.33 µM. ATG4B cleavage of LC3-PLA2, NBD-HPC fluorescence, 1 h
# VLA-4 mod pick – retest of VLA-4 allosteric modulators, confirmation, cell-based, cherry-picked plates, U937, HUTS-21 LIBS antibody; U937 cells, HUTS-21 LIBS mAb binding, flow cytometry; LDV ligand present at threefold Kd; inhibition, % at 6.7 µM; AID 2813, 2010; 1,300 tested, 2% active; shares compounds with VLA-4 inh
# Hits are given with their value; i = inactive; nt = no result given. Cut-off read from the data, not from the text of the source, unless noted: active = inhibition above about 40%; inactive = the rest.
SMILES,CendR NRP1 mod,PKA-R2B activ,PKA-R1A act,VLA-4 inh,ATG4B inh,VLA-4 mod pick
O=C(CN1C(=O)CCSc2ccc(S(=O)(=O)N3CCCC3)cc21)NCc1ccccc1Cl,i,i,i,i,i,nt
O=C(NCCCn1ccnc1)c1cccc(Br)c1,i,i,i,i,i,nt
CCOc1cc(C(=O)N/N=C/C(Br)=C/c2ccccc2)cc(OCC)c1OCC,i,i,i,51.2,i,i
Cc1cccc(NC(=O)CCS(=O)(=O)c2ccc3nc(C)sc3c2)c1,i,nt,nt,nt,nt,nt
O=C(c1ccncc1)N1CCN(S(=O)(=O)c2ccc(OC(F)(F)F)cc2)CC1,i,i,i,i,i,nt
O=C(N1CCN(c2ccccn2)CC1)N1c2ccccc2Sc2ccccc21,i,i,i,66.5,i,i
Cc1cc2oc(=O)cc(CN3CCOCC3)c2cc1C,i,i,i,i,i,nt
Cc1noc(C)c1C(=O)N1CCC1(C)C(=O)NS(=O)(=O)c1ccc(Cl)cc1 (stereo not drawn),i,nt,nt,nt,nt,nt
COc1cc2sc(-c3ccccc3OC)c(-c3ccc(OCCN4CCOCC4)cc3)c2cc1OC,i,i,i,nt,i,i
CCCCCCCCCCCCCCCC[n+]1ccc(C(N)=O)cc1,i,i,i,i,i,nt
CC[C@]12c3[nH]c4cc(-c5ccco5)ccc4c3CCN1C(=O)[C@@H](CC(=O)NCCCn1ccnc1)C[C@@H]2C(=O)N1CCN(C(=O)C2CC2)CC1,i,i,i,nt,i,nt
COC(=O)N/N=C/c1cn(Cc2ccc(F)cc2)c2ccccc12,i,i,i,i,i,nt
O=C(Nc1ccccc1F)c1cc(S(=O)(=O)N2CCOCC2)ccc1N1CCOCC1,i,i,i,nt,i,i
COc1ccc(-n2c(=O)[nH]cc(C(=O)Nc3ccccc3)c2=O)cc1,i,i,i,54.8,i,i
COC(=O)c1ccc(N2CCN(c3ccccc3)CC2)c(N)c1,i,i,i,i,i,i
Cc1ccnc(NS(=O)(=O)c2cc(-c3cc(C)no3)ccc2C(C)C)c1,i,i,i,i,i,nt
COCCn1c(-c2ccco2)nc2nc3ccccc3nc21,i,i,i,92.3,i,i
O=C(COC(=O)c1ccc(Cl)cc1)NCC1CCCCC1,i,i,i,i,i,i
CCOc1c(OC)cccc1C1CC(=O)Nc2cc(OC)c(OC)cc21 (stereo not drawn),i,i,i,i,i,i
CSc1ccc(CN(C)C(=O)C23CC4CC(CC(Cl)(C4)C2)C3)cc1,i,i,i,64.1,i,i
COC(=O)c1ccc(C2CC(=O)Nc3cc(OC)c(OC)c(OC)c32)cc1 (stereo not drawn),i,i,i,i,i,i
COC(=O)CCCC1=CC2=C(c3ccccc3)C(=O)C(C)(OC(=O)C3CCCC3)C(=O)C2=CN1C1CCCCC1 (stereo not drawn),i,i,i,i,i,nt
Cc1cc(C)c2c(CN3CCN(c4ccccc4F)CC3)cc(=O)oc2c1,i,nt,nt,nt,nt,nt
COc1ccc(N(C(=O)c2cnsn2)C(C(=O)NC2CCCCC2)c2ccncc2)cc1 (stereo not drawn),i,i,i,i,i,i
Cc1ccc(C(O)c2ncc(-c3ccccc3Cl)[nH]2)cc1F (stereo not drawn),i,nt,nt,nt,nt,nt
SMILES,CendR NRP1 mod,PKA-R2B activ,PKA-R1A act,VLA-4 inh,ATG4B inh,VLA-4 mod pick
CCn1c(-c2ccc(-c3ccccc3)cc2)c[nH]c1=S,i,i,i,92.6,i,i
O=C(c1ccco1)N1CCN(C(=O)c2cc(-c3ccccn3)nc3ccc(Cl)cc23)CC1,i,i,i,i,i,i
O=C(NC1CCCCC1)c1ccc(S(=O)(=O)NCc2ccco2)cc1,i,i,i,52,i,i
Cc1c(C)c2c(OCC(=O)N[C@@H](Cc3ccccc3)C(=O)O)cc3c(c2oc1=O)CCC(C)(C)O3,i,i,i,64.3,i,i
Cc1c(NC(=O)CCC(=O)N2CCCCC2)c(=O)n(-c2ccccc2)n1C,i,i,i,i,i,i
COc1ccc(-c2nnc(SCc3ccccc3F)o2)cc1OC,i,i,i,94.7,i,i
CCOC(=O)C(NC(=O)c1cccc(Cl)c1)(Nc1nnc(C)s1)C(F)(F)F (stereo not drawn),i,i,i,i,i,i
Cc1cccc(C)c1NC(=O)c1csc([C@H]2C[C@H](O)[C@@H](CO)O2)n1,i,nt,nt,nt,nt,nt
COC(=O)c1sccc1NC(=O)Nc1ccccc1C,i,i,i,i,i,i
O=c1c2c(nc3cc(-c4ccccc4)[nH]n13)CCC2,i,i,i,i,i,nt
Cc1ccc(NC(=O)CSc2nn(-c3ccccc3)c(=S)s2)cc1S(=O)(=O)N(C)C,i,i,i,i,i,i
O=C1NC[C@@H](CCCCN2CCN(CCC3CCCCC3)C(=O)C2=O)N(CC2CCCCC2)C1=O,i,nt,nt,nt,nt,nt
CCCc1cc(=O)n2[nH]c(NCc3ccc(OC)c(OC)c3)nc2n1,i,i,i,i,i,nt
CC(C)n1nnnc1C1c2ccccc2C(=O)N1Cc1ccco1 (stereo not drawn),i,nt,nt,nt,nt,nt
CCOC(=O)c1ccc(NC(=O)c2ccc(NS(C)(=O)=O)cc2)cc1,i,i,i,i,i,nt
COC(=O)C1CC2=C(CCCC2=O)NC1=O (stereo not drawn),i,i,i,nt,i,nt
Cc1ccc(-c2nn3c(C)nnc3c3ccccc23)cc1S(=O)(=O)NC(C)c1ccccc1 (stereo not drawn),i,i,i,92.2,i,i
CCCCNC(=O)c1onc(CSc2nc3ccccc3[nH]2)c1C(=O)NCCCC,i,i,i,i,i,nt
O=C1c2ccccc2C2(c3cc(C(F)(F)F)cc(C(F)(F)F)c3)NCCN12 (stereo not drawn),i,i,i,i,i,nt
Cc1cccc(NC(=O)C2CCN(C(=O)c3ccc(Cl)cc3)CC2)n1,i,i,i,i,i,i
CCOc1ccc(-n2c(SCC(=O)NC)nnc2-c2ccco2)cc1,i,i,i,i,i,nt
CNC(=S)N/N=C/c1c(C)nn(-c2cccc(Cl)c2)c1Cl,i,i,i,i,i,i
O=C(N/N=C/c1ccccc1O)C(=O)Nc1ccccn1,i,i,i,i,i,nt
O=C(O)c1ccc(NC2OC[C@@H](O)[C@H](O)[C@H]2O)cc1 (stereo partly drawn),i,i,i,58.5,i,i
CC(C)[C@@H]1CN=C(N)N1C[C@@H]1CCCN1C[C@H](C)N1C[C@@H](Cc2ccccc2)N(CCc2ccc(Cl)c(Cl)c2)C1=N,i,i,i,52.8,i,i
CCC(=O)NC(=S)Nc1ccccc1C(=O)NC1CCCCC1,i,i,i,i,i,i
